# From PubChem BioAssay
# “And” between values parts separate entries of the source, which are not always exact repeats. Identical values can stand only once. The source made the active and inactive calls. Unless noted, no stated cut-off is given here; in the data, active means inhibition above about 80%; inactive means the rest.
# Columns and labels:
# [1] = molecular target: NAD(+) hydrolase SARM1 (Homo sapiens) (UniProt Q6SZW1); test: SARM1 TIR NADase inhibitors, cell lysate, NAD-Glo luminescence (AID 1508614;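 active means compound whose remaining NAD level is above about 45 nM, limit read from the data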); settings: SAM-TIR HEK293T lysate NADase, at 1 µM, stronger effect = higher value
# [2] = molecular target: Mitogen-activated protein kinase 7 (Homo sapiens) (UniProt Q13164); test: ERK5 transactivation activators in reporter cells, primary screen, cell-based, HTS (AID 1508626;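 active means luciferase signal above three times the same-plate solvent-only control wells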;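 further: luciferase driven by Gal4-ERK5 fusion binding five Gal4 sites before minimal TATA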); settings: HeLa Gal4-ERK5 transactivation, 18 h, at 5 µM, stronger effect = higher value
# [3] = liver-stage malaria parasite growth inhibition, primary screen, cell-based, HepG2, luciferase luminescence, HepG2 viability (AID 624349; in the data active means parasite load remaining mostly below about 12%, no sharp cut-off; inactive means mostly above about 10%;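 further: 100% = mean of DMSO negative control wells on the same plate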); settings: P. berghei liver stage in HepG2, luciferase luminescence, concentration not given here; parasite load remaining: stronger effect = lower value; viability: measured here: HepG2 viability without parasites
# [4] = viability rescue of complex I mutant cybrids, primary screen, cell-based, galactose medium, ATP luminescence (AID 1645843;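 active means z-score of at least 1.8 in each of two replicates, scored against plate mean and spread of sample wells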;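 further: positive z means more ATP and so rescue of galactose-driven cybrid death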); settings: complex I mutant cybrid cells, 72 h, stronger effect = higher value
# [5] = LFS_MB_1R medulloblastoma cell growth inhibition, synergistic combos for chromothripsis tumors, cisplatin or BGB combos (AID 1671452); settings: LFS_MB_1R medulloblastoma cells, stronger effect = higher value;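 further: cells exposed for 96 hours before readout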
# [6] = CRL2098 osteosarcoma cell growth inhibition, synergistic combos for chromothripsis tumors, BGB or cisplatin IC20 combos (AID 1671454); settings: CRL2098 osteosarcoma cells, drug combinations, stronger effect = higher value;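 further: cells exposed for 96 h before readout; 0% = vehicle DMSO and 100% = killing by high DMSO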
# [7] = HD-MB03 medulloblastoma cell growth inhibition, synergistic combos for chromothripsis tumors, BGB or cisplatin IC20 combos (AID 1671455; in the data active means inhibition above about 83%;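 further: 0% = vehicle DMSO and 100% = high DMSO as cytotoxic control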); settings: HD-MB03 medulloblastoma cells, stronger effect = higher value
# [8] = UWB1.289 ovarian carcinoma cell growth inhibition, synergistic combos for chromothripsis tumors, BGB or cisplatin combos (AID 1671456); settings: UWB1.289 ovarian carcinoma cells, stronger effect = higher value;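 further: cells exposed to compound for four days; 0% = vehicle DMSO and 100% = killing by high DMSO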
# [9] = LFS_MB_2R medulloblastoma cell growth inhibition, synergistic combos for chromothripsis tumors, cisplatin combos (AID 1671457); settings: LFS_MB_2R medulloblastoma cells, stronger effect = higher value;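 further: cells exposed to compound for four days before readout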
# [10] = UWB1.289_BRCA1 ovarian cancer growth, cell-based, BGB or cisplatin combinations (AID 1671459); settings: UWB1.289 BRCA1 ovarian carcinoma, drug combinations, stronger effect = higher value
# [11] = human astrocyte viability loss, single and combined drugs, cytotoxicity control for chromothriptic childhood tumor combination screen, cell-based, BGB or cisplatin IC20 combos (AID 1671460); settings: Human astrocytes, drug combinations, stronger effect = higher value;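 further: cells exposed to compounds for 96 hours before viability readout; 0% = vehicle and 100% = killing control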
# [12] = growth inhibition of CRL1545 osteosarcoma cells, cell-based, cisplatin and BGB IC20 combos (AID 1671464); settings: stronger effect = higher value;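 further: cells exposed to compound for 96 hours before readout; 0% = vehicle DMSO and 100% = high DMSO killing control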
# [13] = measured here: combination with BGB IC40, at 0.05 µM
# [14] = measured here: combination with cisplatin, at 0.5 µM
# [15] = measured here: combination with cisplatin, at 5 µM
# [16] = measured here: combination with BGB at IC20, at 0.5 µM
# [17] = measured here: combination with cisplatin at IC20, at 0.5 µM
# [18] = measured here: combo with BGB at IC20, at 0.5 µM
# [19] = measured here: combo with cisplatin at IC20, at 0.5 µM
# [20] = measured here: inhibition with BGB combination, at 0.05 µM
# [21] = measured here: inhibition with cisplatin combination, at 0.05 µM
# [22] = BGB combination, concentration series, at 5 µM
# [23] = cisplatin combination, concentration series, at 5 µM
# [24] = measured here: combo with BGB IC20, at 0.5 µM
# [25] = measured here: combo with cisplatin IC20, at 0.5 µM
# [26] = measured here: with BGB IC20 combination, at 0.5 µM
# [27] = measured here: with cisplatin IC20 combination, at 0.5 µM
# Chain of Mitogen-activated protein kinase 7 (Homo sapiens) (Q13164 whole entry, looked up, the tested form may be a part): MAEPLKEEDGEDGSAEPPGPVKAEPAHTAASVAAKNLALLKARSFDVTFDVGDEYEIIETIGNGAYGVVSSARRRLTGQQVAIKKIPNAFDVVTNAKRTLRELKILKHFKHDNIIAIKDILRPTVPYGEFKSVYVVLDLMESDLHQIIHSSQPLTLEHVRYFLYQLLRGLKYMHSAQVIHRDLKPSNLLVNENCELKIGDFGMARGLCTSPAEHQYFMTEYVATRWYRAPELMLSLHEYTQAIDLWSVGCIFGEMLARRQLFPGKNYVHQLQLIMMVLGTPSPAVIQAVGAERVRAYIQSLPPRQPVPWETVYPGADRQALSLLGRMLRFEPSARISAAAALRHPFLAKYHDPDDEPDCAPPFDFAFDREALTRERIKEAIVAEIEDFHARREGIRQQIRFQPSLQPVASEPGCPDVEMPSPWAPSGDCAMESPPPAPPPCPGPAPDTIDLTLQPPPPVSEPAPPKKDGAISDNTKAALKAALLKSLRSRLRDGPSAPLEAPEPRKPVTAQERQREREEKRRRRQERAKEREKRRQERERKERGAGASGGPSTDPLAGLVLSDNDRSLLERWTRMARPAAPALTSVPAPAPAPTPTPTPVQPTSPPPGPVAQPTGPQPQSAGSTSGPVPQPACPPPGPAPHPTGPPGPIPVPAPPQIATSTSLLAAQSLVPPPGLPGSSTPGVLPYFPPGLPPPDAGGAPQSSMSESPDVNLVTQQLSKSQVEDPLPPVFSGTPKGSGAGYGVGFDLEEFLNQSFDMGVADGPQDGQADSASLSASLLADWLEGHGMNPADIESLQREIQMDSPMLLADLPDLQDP
# Chain of NAD(+) hydrolase SARM1 (Homo sapiens) (Q6SZW1 whole entry, looked up, the tested form may be a part): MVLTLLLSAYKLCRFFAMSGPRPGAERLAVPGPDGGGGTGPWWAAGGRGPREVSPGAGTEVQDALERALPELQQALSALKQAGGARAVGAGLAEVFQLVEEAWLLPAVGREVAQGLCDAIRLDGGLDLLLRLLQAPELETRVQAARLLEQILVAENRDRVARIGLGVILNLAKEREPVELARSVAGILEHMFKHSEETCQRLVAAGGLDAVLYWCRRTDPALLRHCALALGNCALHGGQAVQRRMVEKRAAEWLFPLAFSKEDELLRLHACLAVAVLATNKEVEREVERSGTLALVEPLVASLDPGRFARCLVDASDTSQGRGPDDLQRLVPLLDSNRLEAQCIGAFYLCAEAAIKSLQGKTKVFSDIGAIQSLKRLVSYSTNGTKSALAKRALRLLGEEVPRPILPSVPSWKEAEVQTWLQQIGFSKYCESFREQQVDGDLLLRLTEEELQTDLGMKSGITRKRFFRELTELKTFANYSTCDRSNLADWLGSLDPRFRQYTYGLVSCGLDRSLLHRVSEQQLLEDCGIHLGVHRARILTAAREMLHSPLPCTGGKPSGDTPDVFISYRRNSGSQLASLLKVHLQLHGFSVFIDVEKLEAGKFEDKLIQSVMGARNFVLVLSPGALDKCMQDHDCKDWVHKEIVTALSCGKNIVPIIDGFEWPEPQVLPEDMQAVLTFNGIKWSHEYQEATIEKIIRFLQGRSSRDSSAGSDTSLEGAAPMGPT
compound,measurement,setting,value
CC1(C)O[C@@H]2C[C@H]3[C@@H]4CCC5=CC(=O)C=C[C@]5(C)[C@H]4[C@@H](O)C[C@]3(C)[C@]2(C(=O)CO)O1,remaining NAD,[1],10 nM (inactive)
same,luciferase signal,[2],172 AU (inactive)
C=C(c1ccc(C(=O)O)cc1)c1cc2c(cc1C)C(C)(C)CCC2(C)C,parasite load remaining,[3],34.5% (inactive)
same,viability,[3],146%
same,z-score,[4],0.715 (inactive)
Cc1ccc([N+](=O)[O-])cc1S(=O)(=O)N(C)/N=C/c1cnc2ccc(Br)cn12,parasite load remaining,[3],40.5% (inactive)
same,viability,[3],60.2%
same,inhibition,[5]; at 0.5 µM,82.3% (active)
same,inhibition,[5]; [13],-47.5%
same,inhibition,[5]; [14],77.8%
same,inhibition,[5]; [15],97.4%
same,inhibition,[6]; at 0.5 µM,89.7% (active)
same,inhibition,[6]; [16],91.5%
same,inhibition,[6]; [17],95.8%
same,inhibition,[7]; at 0.5 µM,84.2% (active)
same,inhibition,[7]; [18],85%
same,inhibition,[7]; [19],81.5%
same,inhibition,[8]; at 0.5 µM,63.4% (inactive)
same,inhibition,[8]; [20],-17.5%
same,inhibition,[8]; [21],-14.7%
same,inhibition,[9]; at 0.5 µM,63.9% (inactive)
same,inhibition,[9]; [14],63.1%
same,inhibition,[9]; [15],90.7%
same,inhibition,[10]; [22],89.2%
same,inhibition,[10]; at 0.5 µM,73.9% (inactive)
same,inhibition,[10]; [23],92.4%
same,inhibition,[11]; at 0.5 µM,83.2% (active)
same,inhibition,[11]; [24],77.8%
same,inhibition,[11]; [25],81.3%
same,inhibition,[12]; at 0.5 µM,96.9% (active)
same,inhibition,[12]; [26],98.1%
same,inhibition,[12]; [27],96.2%
same,inhibition,"[12]; single agent, at 0.05 µM",-27.4%
same,inhibition,"[12]; single agent, at 5 µM",99.9%
CN(C)Cc1c(C(=O)NCCOc2ccc(C(=O)NO)cc2)oc2ccccc12,inhibition,[5]; at 0.5 µM,45.6% (inactive)
same,inhibition,[5]; [13],-17%
same,inhibition,[5]; [14],62.1%
same,inhibition,[5]; [15],98.2%
same,inhibition,[6]; at 0.5 µM,25.5% (inactive)
same,inhibition,[6]; [16],32.6%
same,inhibition,[6]; [17],21.9%
same,inhibition,[7]; at 0.5 µM,99.3% (active)
same,inhibition,[7]; [18],99.1%
same,inhibition,[7]; [19],99.5%
same,inhibition,[8]; at 0.5 µM,49.7% (inactive)
same,inhibition,[8]; [20],11.1%
same,inhibition,[8]; [21],27.1%
same,inhibition,[9]; at 0.5 µM,51.5% (inactive)
same,inhibition,[9]; [14],71.4%
same,inhibition,[9]; [15],106%
same,inhibition,[10]; [22],111%
same,inhibition,[10]; at 0.5 µM,59.3% (inactive)
same,inhibition,[10]; [23],125%
same,inhibition,[11]; at 0.5 µM,49.9% (inactive)
same,inhibition,[11]; [24],45%
same,inhibition,[11]; [25],44%
same,inhibition,[12]; at 0.5 µM,80.7% (active)
same,inhibition,[12]; [26],78.9%
same,inhibition,[12]; [27],81.1%
same,inhibition,"[12]; single agent, at 0.05 µM",38.5%
same,inhibition,"[12]; single agent, at 5 µM",96.4%
CN1CCc2c(c3ccccc3n2Cc2ccc(C(=O)NO)cc2)C1,inhibition,[5]; at 0.5 µM,-13.1% (inactive)
same,inhibition,[5]; [13],-12% and -15.8%
same,inhibition,[5]; [14],-23.4% and -23.9%
same,inhibition,[5]; [15],-0.081% and -53.5%
same,inhibition,[6]; at 0.5 µM,21.5% (inactive) and -46.3% (inactive)
same,inhibition,[6]; [16],-14.9% and -43.1%
same,inhibition,[6]; [17],34.9% and -68.1%
same,inhibition,[7]; at 0.5 µM,-1.98% (inactive) and 0.91% (inactive)
same,inhibition,[7]; [18],-6.31% and -10.4%
same,inhibition,[7]; [19],1.42% and 11.7%
same,inhibition,[8]; at 0.5 µM,1.69% (inactive) and 0.65% (inactive)
same,inhibition,[8]; [20],-1.11% and -13.8%
same,inhibition,[8]; [21],3.47% and 1.13%
same,inhibition,[9]; at 0.5 µM,-14.9% (inactive) and -18.4% (inactive)
same,inhibition,[9]; [14],-17.1% and -16.5%
same,inhibition,[9]; [15],-17.1% and 0.035%
same,inhibition,[10]; [22],19.3% and 22.8%
same,inhibition,[10]; at 0.5 µM,-0.05% (inactive) and 2.69% (inactive)
same,inhibition,[10]; [23],23.3% and 11.9%
same,inhibition,[11]; at 0.5 µM,-0.01% (inactive) and -0.33% (inactive)
same,inhibition,[11]; [24],5.22% and 4.02%
same,inhibition,[11]; [25],-7.05% and -4.68%
same,inhibition,[12]; at 0.5 µM,17% (inactive) and -23.2% (inactive)
same,inhibition,[12]; [26],-9.72% and -7.89%
same,inhibition,[12]; [27],29.2% and -33%
same,inhibition,"[12]; single agent, at 0.05 µM",-10.6% and -2.77%
same,inhibition,"[12]; single agent, at 5 µM",6.01% and -28.9%
